About 83,000 compounds went through this panel and 20% of them were active in at least one assay; those are over-represented in the sample as a whole.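 96-well plates, one dose, 48 hours. Percent growth reported; active if below 10.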 Unmarked numbers belong to inactive results. Active and inactive are the calls of the source.

This assay concerns HL-60(TB) leukemia. Kind of assay: NCI-60 one-dose screen, 48 h (100 = growth as untreated, 0 = no growth, -100 = all killed). The settings on record: 10 µM unless noted.
Take `CCCSC1=NC2C(N(CC)C(=O)N2CC)N1/N=C/C=C/c1ccccc1[N+](=O)[O-]` (stereo not given): the growth is -29.8% (active). As for `O=C1C2=C(Nc3cc([N+](=O)[O-])ccc3N2)OC1c1c2ccccc2cc2ccccc12` (stereo not given), the growth was 14.2%. `S=c1[nH]nc2sc3ccccc3n12`: the growth is 107%.

With `CC[N+](CCCCCCCCCC[N+](CC)(c1ccccn1)c1ccccn1)(c1ccccn1)c1ccccn1`, the growth is -50.7% (active).

In the case of `CCN(CC)c1ccc2nc3ccc(N=Nc4ccc(O)cc4)cc3[n+](-c3ccccc3)c2c1`, the growth is 21.8%.

For `Cc1ccc(Cc2cnc(NC(=O)CN3C(=O)/C(=C\c4ccccc4)SC3=S)s2)cc1`, the growth was 99.6%. The result for `COc1ccc(Cc2nc(C#N)c(N3CCN(c4ccc(F)cc4)CC3)o2)cc1` reads 79.2%; that for `Nc1cc2ccncc2c2ccccc12`, 90%. The result for `c1cc(C2CCCCC2)ccc1OCCCCCCN1CCNCC1` reads -38.4% (active); that for `CS(=O)(=O)c1ccc(Cl)c([N+](=O)[O-])c1`, 14%.

On to `CCOc1ccc(NC(=O)c2cc(OC)c(OC)c(OC)c2)cc1`, for which the growth was -8.94% (active).

On to `COc1ccc(S(=O)(=O)NCCCNc2nccc(-c3c(-c4cccc([N+](=O)[O-])c4)nc4sccn34)n2)cc1`, for which the growth was 22.9%.

On to `Cc1nccc2c3ccc(OCc4cn(-c5ccccc5)nn4)cc3n(CCCc3ccccc3)c12`, for which the growth is 30.1%. On to `COc1cc(C(=O)/C=C/c2c(C)n([O-])c3ccc(Cl)cc3[n+]2=O)cc(OC)c1OC`, for which the growth was -59.5% (active).

On to `C/C=C(\C)C(=O)N[C@H]1CC[C@]2(C)C3CC[C@@]4(C)C(CC[C@@H]4C(C)N(C)C)C3CCC2[C@H]1OC(C)=O` (stereo not given in full), for which the growth is 18.2%.

For `CC(=O)OC1Oc2cc(C)c(C)cc2-c2oc(=O)c(-c3cc4ccc(N(C)C)cc4oc3=O)cc21` (stereo not given), the growth was 25.6%. With `Cc1cc(NC(=O)c2ccc(C)c(Nc3nccc(-c4cccnc4)n3)c2)cc(-n2cnc(C)c2)c1`, the growth was 22.8%. The result for `N#C/C(=C\c1ccc(-c2ccc(F)cc2)o1)c1nc(-c2ccco2)cs1` reads 98%. As to `O=C(NCCc1c[nH]c2ccccc12)C1Cc2ccccc2CN1C(=O)c1ccco1` (stereo not given), the growth was 82.8%.

As for `COc1cc(OC)c(C(=O)/C=C/c2ccc(C#N)cc2)c(OC)c1`, the growth was -7.85% (active).

For `Fc1ccc(CNCCNc2ncnc3c2cnn3-c2ccccc2)cc1`, the growth was 83.1%. Consider `COc1ccc(NC(=O)c2sc3nc(C)c(C(O)c4ccc(OC)cc4)cc3c2N)cc1` (stereo not given), for which the growth was -59.5% (active).

With `O=C(CSSCC(=O)c1ccc(Cl)cc1)c1ccc(Cl)cc1`, the growth was 44.7%. As for `CN1C(=O)CN2CCc3ccccc3C2c2cc(Cl)ccc21` (stereo not given), the growth was 86.8%. The figure for `C=CCCC1(C)NC(=O)NC1=O` (stereo not given) is 97.7%; for `COc1cc(CNS(=O)(=O)c2ccc(C)cc2)ccc1OCc1cn(-c2ccc(Br)cc2)nn1` it is 106%; for `CCc1ccc2c(c1)N(CCO)C1=C(C(=O)OC1)C2c1ccccc1` (stereo not given) it is 94.9%. On to `Cc1ccc(NC(=O)Cn2c(Br)nc3c2c(=O)n(C)c(=O)n3C)cc1`, for which the growth is 102%.

As to `CCOCCc1c(O)nc(SC)[nH]c1=O`, the growth was 93.3%.

As for `Cc1ccc(Nc2nc(N)nc(N)c2N=O)cc1Cl`, the growth is 67.9%.

Regarding `COc1ccc(Nc2ccc3ccccc3c2)cc1`, the growth was 91.3%. Regarding `OCCCCc1nccc2c1[nH]c1ccccc12`, the growth was 73.7%. With `COc1ccccc1N1CCN(CCCOc2ccc(C(=O)/C=C3/C(=O)Nc4ccccc43)cc2)CC1`, the growth is 52.8%. For the compound `O=c1[nH]n(-c2ccccc2)c(=O)cc1Cl`, the growth is 103%. The result for `CCCCCCCCCCCCCCCCCC(=O)OCCCCCCCCCCCCC` reads 112%; that for `CSc1nc(N)n2nccc2n1`, 106%; that for `O=S(=O)(NCCNc1nccc(-c2c(-c3cccc(F)c3)nc3sccn23)n1)c1ccccc1`, 63.1%. The result for `COc1cc(OC)c(Cl)cc1N` reads 131%.

For `O=C1NC(=O)C2C(=O)NC(=O)C1C21CCc2ccccc21` (stereo not given), the growth was 117%. As to `CC(C)=CC[C@@H]1CC2(CC=C(C)C)C(=O)C(OC3(C(=O)c4ccccc4)C(=O)C4(CC=C(C)C)C[C@@H](CC=C(C)C)C(C)(C)C(CC=C(C)C)(C4=O)C3=O)(C(=O)c3ccccc3)C(=O)C(CC=C(C)C)(C2=O)C1(C)C` (stereo not given in full), the growth is -47.7% (active).
